HCMV inh: human cytomegalovirus inhibition; activity change, negative = inhibition, % at 57.5 µM; actives 4.5% (n = 410,000); AID 1259415; HFF cells, HCMV-luciferase reporter, 72 h; hits give low values; in the data active = activity change below about -60%; inconclusive = no clear call, values can overlap the other calls; inactive = above about -39%
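Steps: HFFs plated, 16 h 37C; compounds added; HCMV-luciferase added to MOI 1 PFU/cell; 72 h 37C; OneGlo reagent, 5 min room temperature; luminescence read, normalized to controls.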
HCV inhibitor: inhibitors of hepatitis C virus infection | Potency, µM (series often up to 41.8 µM), actives largely listed as inhibitors | AID 651820 | Huh7.5.1 HCVcc-Cre infection, luciferase reporter, 44 h | actives 3.4% (n = 340,000); active = well fitted inhibition curve with a large enough effect; inconclusive = small, poorly fitted or top-dose-only effect, or another doubt; inactive = no such curve, though single readings can be large or run the other way
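Whole-lifecycle infectious HCVcc-Cre system; cells 1,000/well, compound then virus (~0.5 moi) added 4 h after plating, 44 h culture. Luciferase read 15 sec following 15 min substrate incubation, room temp.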
VACV Venus inh: vaccinia inhibition (Venus reporter). Vaccinia virus Venus reporter expression, fluorescence. Potency, µM (series often up to 36.5 µM), usual class: inhibitors. actives 0.46% (n = 330,000); calls by dose curve; tested in A549 cells; also: nearly all actives have a fitted effect of over 30% in size
Vaccinia mCherry: vaccinia inhibition (mCherry reporter). Vaccinia virus mCherry reporter infection, fluorescence. Potency, µM (doses to about 36.5 µM), usual class: inhibitors. actives 0.63% (n = 310,000); calls by dose curve; tested in A549 cells; also: nearly all actives have a fitted effect of over 35% in size
FMDV antiviral: blocks foot and mouth disease virus; FMDV antiviral cell-based qHTS; Potency, µM (top dose mostly 57.9 µM), actives largely listed as inhibitors; actives 1.2% (n = 410,000); AID 1159524; calls by dose curve; tested in HEK293T cells; also: read-out not given here; nearly all actives have a fitted effect of over 45% in size
Of the large screens only hits and unclear results are named; the others gave an inactive call. Hits are enriched below; roughly 7.3% of the tested compounds scored in any of these assays.

CC(Oc1cccc(Cl)c1)C(=O)Nc1ccc(S(=O)(=O)N(C)C2CCN(C)CC2)cc1 (stereo unspecified)	HCV inhibitor inconclusive, VACV Venus inh inconclusive, Vaccinia mCherry 11µM
CN1C(=O)C2(OCC(COc3ccc(Cl)cc3)O2)c2ccccc21 (stereo unspecified)	HCMV inh inconclusive (no result: FMDV antiviral)
Cc1ccc(NC(=O)N2CCc3c([nH]c4ccccc34)C2c2ccccc2F)c(Cl)c1 (stereo unspecified)	none (no result: HCV inhibitor)
Cc1ccc(NC(=O)c2ccc(F)cc2)cc1S(=O)(=O)N1CCCCCC1	HCMV inh -78, HCV inhibitor inconclusive, FMDV antiviral inconclusive
CCNC(=S)Nc1ccc(Cl)cc1Cl	HCMV inh -65
COc1ccc(-c2nc3nc(C)cc(N4CCN(c5cccc(C(F)(F)F)c5)CC4)n3n2)cc1	none (no result: HCV inhibitor)
Cc1cc2nc(-c3ccc(SCc4ccc(C(=O)O)cc4)nc3)[nH]c2cc1C	HCV inhibitor inconclusive
COc1ccc(NC(=O)N(C)C[C@H]2Oc3c(NC(=O)Nc4ccc(C(F)(F)F)cc4)cccc3C(=O)N([C@H](C)CO)C[C@@H]2C)cc1	HCV inhibitor 6.31µM, VACV Venus inh inconclusive
COc1ccc2c3c([nH]c2c1)[C@@H](CO)N(C(=O)C1CCOCC1)CC31CCN(Cc2nccs2)CC1	none (no result: HCV inhibitor, VACV Venus inh, Vaccinia mCherry, FMDV antiviral)
COc1cc(CN2CCc3ccccc3C2)ccc1O	HCMV inh -99.6, HCV inhibitor inconclusive, FMDV antiviral 31.6µM (no result: VACV Venus inh, Vaccinia mCherry)
CCCC(=O)N1CCN(c2ccc(NC(=O)c3ccc4c(c3)OCCO4)cc2)CC1	FMDV antiviral inconclusive
Cc1ccc(C)c(SCC(=O)NNC(=O)c2csc(N3CCOCC3)n2)c1	HCMV inh -62 (no result: VACV Venus inh, Vaccinia mCherry)
CN(C)c1ccc(/C=C2\C=Cc3ccccc32)cc1N	none (no result: HCMV inh, HCV inhibitor, FMDV antiviral)
CC(=O)c1ccc(C(=O)NCC2Cc3cccc(-c4ncccn4)c3O2)cc1 (stereo unspecified)	none (no result: HCMV inh, HCV inhibitor)
CCC(=O)Nc1nn(C)c2nc3c(C)cccc3cc12	HCV inhibitor 10µM (no result: Vaccinia mCherry)
Cc1onc(C(=O)N2CCC(Cc3ccccc3)CC2)c1[N+](=O)[O-]	HCMV inh -90.8, HCV inhibitor inconclusive (no result: VACV Venus inh, Vaccinia mCherry)
CC(C)(C)OC(=O)C[C@@H]1C/C=C\C[C@H](CC(=O)NCCO)C(=O)N[C@@H](Cc2ccccc2)COC1=O	none
Cc1ccccc1CNC(=O)CCC(=O)N1CCSc2ccccc21	none (no result: HCV inhibitor)
COC(=O)C1=C(Nc2ccc(C)cc2)C=C(C)C(C(=O)OC)C1c1ccc(OC)cc1 (stereo unspecified)	HCV inhibitor inconclusive (no result: VACV Venus inh, Vaccinia mCherry)
COc1cc(Cl)c(C)cc1Nc1nc2ccccc2c2nnc(C)n12	none (no result: HCV inhibitor)
COc1ccccc1/C=C/C(=O)N1CCCC1	none
COc1ccc2nc(C)cc(Nc3ccccc3O)c2c1	HCMV inh inconclusive, HCV inhibitor inconclusive (no result: VACV Venus inh, Vaccinia mCherry)
Cc1ccc(OCCSc2nc3ccc(NC(=O)c4ccc5c(c4)OCO5)cc3s2)cc1	VACV Venus inh 11.2µM, Vaccinia mCherry inconclusive, FMDV antiviral inconclusive (no result: HCV inhibitor)
CCCS(=O)(=O)c1ncc(Cl)c(C(=O)N2CCN(c3ccc(OC)cc3)CC2)n1	HCMV inh -103.0 (no result: HCV inhibitor)
COc1ccc(N(C)S(=O)(=O)c2cccc(C(=O)N3CCN(Cc4ccc5c(c4)OCO5)CC3)c2)cc1	HCV inhibitor inconclusive, FMDV antiviral inconclusive
CCC1CCCCN1C(=O)CSc1nnc(-c2ccc(OC)c(OC)c2)o1 (stereo unspecified)	none (no result: HCV inhibitor)
c1ccc(OCCCCN2CCCCC2)cc1	none
COc1ccccc1NC(=O)c1cnc(SCC(=O)N2CCOCC2)n(C)c1=O	none (no result: HCV inhibitor)
Cc1ccc(C(=O)COC(=O)c2ccc3c(c2)C(=O)N(c2cccc4ncccc24)C3=O)cc1	HCMV inh -94, FMDV antiviral inconclusive (no result: VACV Venus inh, Vaccinia mCherry)
COc1cc(C(=O)OCC(C)=O)cc(NC(=O)c2ccco2)c1OC	HCMV inh -69 (no result: VACV Venus inh, Vaccinia mCherry)
C[C@H](CO)N1C[C@H](C)[C@H](CN(C)C(=O)Cc2ccncc2)Oc2ncc(Br)cc2C1=O	VACV Venus inh 8.91µM, Vaccinia mCherry inconclusive (no result: HCV inhibitor)
COc1ccccc1C1CN(CCNC(=O)[C@@H]2CSC(=O)N2)Cc2ccccc2O1 (stereo partly specified)	none (no result: HCMV inh, HCV inhibitor)
CCOC(=O)CN(c1sc(C)c(C)c1C(=O)OCC)S(=O)(=O)c1ccc(C)cc1	HCMV inh -65.2 (no result: HCV inhibitor)
CCCCOc1ccc(C(=O)NCC2(N3CCN(C)CC3)CCCCC2)cc1	none (no result: HCV inhibitor)
CCC[n+]1c(/C=C/c2c(OC)cc(OC)cc2OC)ccc2ccccc21	Vaccinia mCherry 10µM (no result: HCMV inh, HCV inhibitor, FMDV antiviral)
COc1ccccc1NC(=O)COc1ccccc1C(=O)Nc1ccccc1	HCMV inh -93, HCV inhibitor inconclusive
COc1ccc(NC(=O)COC(=O)Cn2cnc3ccccc32)cc1	none
CCn1c(=O)cc(OCC(=O)NCCc2cccc(C)c2)c2ccccc21	none
O=C(CSc1ccccn1)N1CCN(c2ccccc2)CC1	none (no result: VACV Venus inh, Vaccinia mCherry)
O=C(CNc1cc(S(=O)(=O)N2CCOCC2)ccc1NCC1CCCO1)Nc1cccc(F)c1 (stereo unspecified)	none
Cc1cccc2cc(CN(Cc3cccs3)Cc3nnnn3Cc3ccccc3)c(=O)[nH]c12	HCMV inh inconclusive, HCV inhibitor 10µM, VACV Venus inh inconclusive (no result: FMDV antiviral)
CCOC(=O)c1c(-n2c(C)cc(/C=C3\C(=O)NC(=O)N(C)C3=O)c2C)sc2c1CCCC2	HCV inhibitor 14µM (no result: VACV Venus inh, Vaccinia mCherry)
CCN(CC)c1cc(C)c2cc(NC(=O)c3ccccc3F)ccc2n1	HCMV inh -80, HCV inhibitor 10µM (no result: VACV Venus inh, Vaccinia mCherry)
O=C(Nc1ccc(N2CCCC2)cc1)c1ccc(Br)o1	none (no result: FMDV antiviral)
O=C(CCc1ccccc1)N/N=C/c1cc(Br)ccc1O	HCMV inh -76, HCV inhibitor 11µM, VACV Venus inh inconclusive, Vaccinia mCherry 13µM
CCc1ccc(-n2nnc(-c3nc(-c4ccc(C)cc4)no3)c2N)cc1	none (no result: HCV inhibitor)
CCCC12CN3CC(C)(CN(C1)C3c1ccc(CC)cc1)C2=O (stereo unspecified)	none (no result: HCV inhibitor)
CCCNc1nc(Nc2ccc(C)c(Cl)c2)c2cnn(C)c2n1	HCV inhibitor inconclusive, FMDV antiviral inconclusive (no result: VACV Venus inh, Vaccinia mCherry)
COc1ccc(OC)c(S(=O)(=O)NCC(c2cccs2)S(=O)(=O)c2ccc(F)cc2)c1 (stereo unspecified)	HCMV inh inconclusive (no result: HCV inhibitor)
COc1cc(Cl)nn(-c2ccccc2)c1=O	none
COc1cc(/C=C/C(=O)c2ccc(NS(=O)(=O)c3ccc(C)cc3)cc2)ccc1OC(F)F	HCMV inh -71, HCV inhibitor 35µM, VACV Venus inh inconclusive, Vaccinia mCherry inconclusive, FMDV antiviral inconclusive
NC(=O)[C@@H]1CCCN1C(=O)c1cc(NC(=O)c2ccccc2)cc2ncn(C3CCCC3)c12	none (no result: HCMV inh, HCV inhibitor)
COc1ccc(-c2nc(SC)n(C)c(=O)c2C#N)cc1OC	HCMV inh -61.5 (no result: Vaccinia mCherry)
CC1=NN(c2nc(-c3ccc(C)cc3)cs2)C(=O)C1N=Nc1ccccc1O (stereo unspecified)	HCMV inh -101.6, HCV inhibitor 10µM

Screens deposited in PubChem BioAssay by National Center for Advancing Translational Sciences (NCATS).
